# Assay results from the supplement of paper PMC6555819.
# Columns and labels:
# Test in all cases: PBM binding z-score (relative to random genomic background probes); higher = stronger binding; sequences stand for … in GC…GCGATTGACAGCGTAGAATGAAGG
# [1] = system: FXR:RXRa (NR concentration 270 nM, RXRa partner concentration 90 nM)
# Method in brief: (§1)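 Ligand-free nuclear receptor dimers were bound for 1 h to custom Agilent 4×180K protein-binding microarrays. Detection used antibodies against each partner (one per run). Binding z-scores rest on regression-normalized fluorescence, with random background probes as the reference.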
# [2] = system: LXRa:RXRa (NR concentration 270 nM, RXRa partner concentration 90 nM)
# Method in brief: as §1
# [3] = system: LXRa homodimer (NR concentration 270 nM)
# Method in brief: as §1
# [4] = system: LXRb:RXRa (NR concentration 270 nM, RXRa partner concentration 90 nM)
# Method in brief: as §1
# [5] = system: LXRb homodimer (NR concentration 270 nM)
# Method in brief: as §1
# [6] = system: PPARa:RXRa (NR concentration 270 nM, RXRa partner concentration 90 nM)
# Method in brief: as §1
# [7] = system: PPARg:RXRa (NR concentration 180 nM, RXRa partner concentration 90 nM)
# Method in brief: as §1
# [8] = system: PPARg:RXRa 270nM:90nM, anti-RXR (NR concentration 270 nM, RXRa partner concentration 90 nM)
# Method in brief: as §1
# [9] = system: PPARg:RXRa 30nM:10nM, anti-RXR (NR concentration 30 nM, RXRa partner concentration 10 nM)
# Method in brief: as §1
# [10] = system: PPARg:RXRa 90nM:30nM, anti-RXR (NR concentration 90 nM, RXRa partner concentration 30 nM)
# Method in brief: as §1
# [11] = system: PPARg:RXRa DBDmut IVT, anti-RXR (DBD mutation: RXRa K156A/R161A, NR concentration 270 nM, RXRa partner concentration 90 nM)
# Method in brief: as §1
# [12] = system: PPARg:RXRa IVT, anti-PPARg (NR concentration 270 nM, RXRa partner concentration 90 nM)
# Method in brief: as §1
# [13] = system: PPARg DBDmut:RXRa IVT, anti-PPARg (DBD mutation: PPARg1 K132A/R137A, NR concentration 270 nM, RXRa partner concentration 90 nM)
# Method in brief: as §1
# [14] = system: PPARg DBDmut IVT, anti-PPARg (DBD mutation: PPARg1 K132A/R137A, NR concentration 270 nM)
# Method in brief: as §1
# [15] = system: PPARg homodimer (NR concentration 180 nM)
# Method in brief: as §1
# [16] = system: PXR:RXRa (NR concentration 270 nM, RXRa partner concentration 90 nM)
# Method in brief: as §1
# [17] = system: PXR homodimer (NR concentration 270 nM)
# Method in brief: as §1
# [18] = system: RARa:RXR (NR concentration 270 nM, RXRa partner concentration 90 nM)
# Method in brief: as §1
# [19] = system: RARa homodimer (NR concentration 270 nM)
# Method in brief: as §1
# [20] = system: RARb:RXRa (NR concentration 270 nM, RXRa partner concentration 90 nM)
# Method in brief: as §1
Sequence,PBM binding z-score [1],PBM binding z-score [2],PBM binding z-score [3],PBM binding z-score [4],PBM binding z-score [5],PBM binding z-score [6],PBM binding z-score [7],PBM binding z-score [8],PBM binding z-score [9],PBM binding z-score [10],PBM binding z-score [11],PBM binding z-score [12],PBM binding z-score [13],PBM binding z-score [14],PBM binding z-score [15],PBM binding z-score [16],PBM binding z-score [17],PBM binding z-score [18],PBM binding z-score [19],PBM binding z-score [20]
CGTCAAAGTTCAGCTAAGGTAACGTAAAGCACGC,4.58,4.17,1.68,2.31,0.319,3.68,3.16,3.94,1.03,2.96,0.23,1.25,0.517,-0.309,1.44,4,1.56,3.29,1.13,4.65
AGAATGAGGTTATGCGTAGATCAGGGAAGAAAGT,1.66,1.51,-0.231,1.31,-0.169,3.1,1.44,2,0.664,1.12,2.31,2.01,0.845,0.71,0.621,0.966,0.308,1.32,0.403,1.57
CTAACGAGGGCATGAGTTGATAGCAAATGCCGAT,0.543,0.409,-0.604,0.119,-0.182,1.54,1.71,2.02,0.704,1.51,3.84,2.56,0.128,0.129,0.262,0.639,0.123,0.588,0.359,2.01
CTCGAAAGGTTGGTTGAGGTGAGTATACGGATAA,1.15,0.487,-0.0312,0.38,-0.269,0.843,-0.0296,0.107,0.0087,0.291,-0.057,0.667,-0.538,-0.309,0.774,1.11,0.376,1.09,0.368,1.17
GCGACTGGGGTATCAGCAGGTTACCATAACTTAA,-0.215,0.488,-0.233,0.757,-0.459,0.871,0.146,0.0504,-0.489,-0.489,1.21,0.938,-0.348,-0.554,0.313,-0.149,-0.238,0.3,-0.218,0.249
AGAATGAGGTTATACGTAGTTCAGGGAAGAAAGT,2.23,3.06,0.289,1.93,-0.31,3.55,1.85,2.29,0.654,1.49,3.46,2.53,1.03,0.605,0.814,3.07,0.774,2.66,0.46,1.96
CATACAGGGTCAGCAAGGCCAGAGTAGGGACGGC,4.73,3.36,-0.0417,2.23,-0.0671,4.51,3.47,3.27,0.536,2.04,1.19,2.54,0.587,0.984,1.18,2.66,0.241,3.24,0.341,4.25
TCGAGTTGGTTACCAATGGGGCATTCAGCTTTCT,-0.51,-0.505,-1.1,-0.17,-0.988,-0.0256,-0.676,0.352,0.536,0.652,0.424,-0.405,-1.9,-0.375,-1.66,-0.425,-0.63,-0.69,-1.31,-0.219
ATCGAAAGGGCGAAGGTGAGTATACCCACCCGAA,0.199,0.432,-0.538,0.0351,-0.165,1.72,1.93,2.33,0.766,1.93,-0.906,0.809,0.146,-0.234,1.04,0.359,-0.166,1.03,-0.384,1.94
CTTCGGAGGACAGAAGGTCAGAGCTGTCCGCTTT,1.6,1.84,-0.0247,0.975,-0.772,1.85,-0.0897,1.07,-0.905,0.484,0.227,0.203,-0.826,-2.02,1.51,1.56,-0.691,2.18,-0.152,3.17
TAGCCTAGGTCATGCGGGCCAGTCTAGTGTCGGC,3.89,3.03,-0.0115,1.36,-0.0777,3.43,2,2.23,-0.051,0.877,1.3,2.93,0.182,0.146,0.871,1.4,-0.585,2.48,-0.19,3.86
TAGCCTAGGTCATGGGCCCGTATACCACGCGAAC,4.69,3.5,0.466,2.77,-0.0336,4,3.44,3.32,0.723,2.09,1.21,3.21,-0.0541,-0.484,1.07,1.92,-0.637,2.86,0.106,3.81
GCGAGTGGGGCATCAGCAGGTTACCATAACTTAA,-0.42,-0.14,-0.135,1.15,0.239,1.15,0.528,0.575,-0.218,0.332,3.22,2.59,-0.589,-0.427,0.496,0.25,-0.251,0.531,-0.613,0.812
TCGAGTAGGTTAGACGGGGCATTCAGCCAACATA,0.121,0.00602,-0.343,0.522,-0.523,0.783,0.118,0.993,1.05,1.04,2.22,0.996,-0.111,0.319,-0.139,-0.0359,-0.369,-0.135,-0.49,0.612
TCGAGTAGATTAGTCGGGGCATTCAGCCAACATA,-0.148,-0.282,-0.477,0.225,-1.13,-0.142,-0.45,0.0888,0.947,0.374,0.609,-0.356,-0.764,-0.113,-0.53,-0.262,-0.468,-0.389,-0.665,-0.416
CGAACTAGGTCAGATCAGGACAGTGAAGGATGAT,2.96,0.93,-0.182,0.466,-0.387,3.07,5.57,4.64,1.82,3.82,7.59,7.23,0.934,0.164,1.18,1.83,0.129,1.19,-0.0983,3.17
TGAATGAGGTTATAAGATCACGGAACGTTGCAAA,1.72,1.49,-0.0904,1.48,-0.205,3.21,2.15,2.44,1.12,2.05,0.939,2.19,1.02,1.32,0.335,1.43,0.182,2.09,0.409,1.5
ACTCGGAGAACAAAGGTCAGAGCTACGCCAGTGA,3.2,3.85,1.8,3.29,0.2,4.69,5.98,5.81,4.63,6.07,0.49,2.78,0.171,-0.0554,1.94,3.41,0.0377,3.89,0.493,4.21
GCGACTGGGGGAAAGCAGGTTACCATAAGGTTGG,0.271,0.375,-0.178,1.5,2.74,1.75,0.956,1.47,0.539,1.33,2.14,3.37,1.81,2.84,0.279,0.944,0.0746,1.14,-0.282,0.616
TCGAGTAGGTTAGTGGCATTCAGAATGGCGTCGA,-0.429,-0.347,-0.383,-0.122,-1.05,0.197,-0.294,0.534,0.972,0.858,2.03,1.11,-1.08,-0.671,0.509,-0.288,-0.134,-0.0955,-0.37,0.0922
TCGAGTAGGTTAGGGTCATTCAGAATGGCGTCGA,4.57,3.41,0.537,3.62,-0.146,4.66,3.15,4.16,2.2,3.52,2.47,2.77,-0.28,0.496,2.22,4.55,2.03,5.08,0.43,3.08
TCTTGTAGATCAAGCAGGTTAAGCAAGCCTGAGT,0.175,0.151,-0.473,0.104,-0.672,0.618,-0.429,1.09,2.44,1.39,1.65,0.529,-0.37,-0.0257,-0.443,0.0788,-0.00179,0.628,-0.655,0.278
TCGAGTGGGTTAGTCGGGGCATTCAGCCAACATA,0.26,0.197,0.0739,0.985,-0.295,0.659,-0.439,0.869,0.979,0.719,1.67,1.4,0.134,-0.527,0.359,0.291,0.241,0.255,0.0202,0.514
TTACCAAGGTGAAAAGTCGTTGATGCACGCCTTG,0.666,0.719,-0.432,0.311,-0.57,2.25,2.75,4.56,2.5,4.19,1.72,2.64,0.0551,0.367,0.274,0.136,-0.523,0.987,-0.563,1.06
GCTAGCAGGCGATTTGGGTCACTCAATGACGGGC,0.0524,-0.217,-0.513,-0.281,-0.929,1.48,0.632,0.575,-0.192,0.427,1.67,2.53,-0.476,-0.307,-0.254,0.00388,-0.474,0.575,-0.848,0.752
GCTCGGCGGACAAGGTCAGAGCTTTGTCCGTAGA,1.19,1.42,-0.598,0.784,-1.28,2.03,-0.519,0.435,-0.807,-0.297,-0.55,0.128,-1.6,-1.83,-0.129,1.55,-0.547,1.95,-0.932,2.81
CCTGCTGGGCCATTCAGAGGTCATTGATCATATG,2.79,4.29,6.46,4.01,0.198,3.65,0.755,1.86,0.0618,1.15,0.632,1.28,-1.02,-0.733,1.68,4.82,2.03,4.69,-0.506,3.23
CAAACTAGGTCCAGGTCAAAGTCGGTTTGTGCCA,2.21,2.36,1.47,1.98,0.0545,3.29,2.6,3.28,0.928,2.59,3.43,3.67,0.261,-0.192,1.29,2.57,0.685,2.22,0.417,2.9
CCAACTAGGTCACCGGAAGGTCAAAGTCCGCATG,6.49,5.96,5.35,5.35,1.43,5.81,9.14,7.51,5.79,6.94,8.42,8.36,0.902,1.2,9.32,6.17,2.46,7.7,4.05,5.15
